These results are taken from PubChem BioAssay AID588458 (Sanford-Burnham Center for Chemical Genomics, 2011).

Each structure is given as a SMILES string. Out of some 360,000 compounds screened, about 3,000 (0.83%) were called active. Many of the other results were omitted from the sample, so actives are more common in it than they were. Values without a mark were called inactive. No stated cut-off is given here; in the data, active means inhibition above about 50%; inactive means the rest.

For the assay, the target named is DNA (cytosine-5)-methyltransferase 1 (Homo sapiens) (UniProt P26358). The assay can be described thus: inhibition of DNA methyltransferase DNMT1 – biochemical, molecular beacon, fluorescence, HinP1I cleavage, uHTS, primary screen (AID 588458). To be noted: at 10 µM, hits give high values.
Sequence of DNA (cytosine-5)-methyltransferase 1 (Homo sapiens) (P26358 504-1616 limits assumed): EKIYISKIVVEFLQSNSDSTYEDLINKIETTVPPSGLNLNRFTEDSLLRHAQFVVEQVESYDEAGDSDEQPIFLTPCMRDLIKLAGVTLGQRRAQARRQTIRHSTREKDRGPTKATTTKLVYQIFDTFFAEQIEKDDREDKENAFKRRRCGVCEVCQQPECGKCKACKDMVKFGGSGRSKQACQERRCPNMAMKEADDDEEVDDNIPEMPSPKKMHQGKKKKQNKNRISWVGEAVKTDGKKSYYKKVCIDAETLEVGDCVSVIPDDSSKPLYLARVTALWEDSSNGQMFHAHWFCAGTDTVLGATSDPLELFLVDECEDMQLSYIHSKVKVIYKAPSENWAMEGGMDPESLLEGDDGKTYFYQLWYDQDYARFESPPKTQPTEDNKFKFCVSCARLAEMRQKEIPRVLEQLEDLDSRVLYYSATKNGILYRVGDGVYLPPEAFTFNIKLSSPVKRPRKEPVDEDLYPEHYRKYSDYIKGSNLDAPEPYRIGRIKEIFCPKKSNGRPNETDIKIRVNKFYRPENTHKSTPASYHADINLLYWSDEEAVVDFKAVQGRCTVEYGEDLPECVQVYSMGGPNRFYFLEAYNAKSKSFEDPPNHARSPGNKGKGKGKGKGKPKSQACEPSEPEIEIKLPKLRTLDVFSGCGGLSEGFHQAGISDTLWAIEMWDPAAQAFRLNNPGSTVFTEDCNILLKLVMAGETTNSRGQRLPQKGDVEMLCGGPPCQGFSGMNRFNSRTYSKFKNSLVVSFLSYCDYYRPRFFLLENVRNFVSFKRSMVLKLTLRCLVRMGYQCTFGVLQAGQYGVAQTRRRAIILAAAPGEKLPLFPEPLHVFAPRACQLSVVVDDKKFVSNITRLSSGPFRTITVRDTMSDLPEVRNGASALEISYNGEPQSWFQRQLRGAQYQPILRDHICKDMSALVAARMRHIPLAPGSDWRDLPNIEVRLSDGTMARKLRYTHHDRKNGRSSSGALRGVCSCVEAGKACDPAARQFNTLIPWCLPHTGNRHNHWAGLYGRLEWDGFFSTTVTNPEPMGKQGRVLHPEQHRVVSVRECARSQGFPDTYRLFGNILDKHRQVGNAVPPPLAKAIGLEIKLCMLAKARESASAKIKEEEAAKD
In the case of `O=C(CCC1CCCC1)N=C1SC2CS(=O)(=O)CC2N1Cc1ccccc1` (stereo not given), the inhibition (reported as % activation of signal) is 14.4%.

On to `COc1ccc(-c2ccc3c(c2)[C@@H]2C[C@H](N(C)S(=O)(=O)c4ccccc4)[C@H]([C@H](C)O)C(=O)N2CC3)cc1`, for which the inhibition (reported as % activation of signal) is -4.42%.

Take `COc1cc(NC(=O)CCNC(=O)Cn2ccc3ccccc3c2=O)cc(OC)c1OC`: the inhibition (reported as % activation of signal) was -1.53%.

With `COc1ccc(OCC(=O)NNC(=O)c2ccc(-c3ccccc3)cc2)cc1`, the inhibition (reported as % activation of signal) is 59.6% (active).

As for `CCCNC(=O)c1cc(C2CCCN(C(=O)c3ccc4c(c3)CCO4)C2)on1` (stereo not given), the inhibition (reported as % activation of signal) was -0.91%.

Turning to `CN(CCOc1ccccc1)C(=O)c1cc(COc2c(F)cccc2F)on1`, the inhibition (reported as % activation of signal) is 1.59%.

Consider `CCN(CCn1cccn1)Cc1nc(-c2ccc(C(=O)OC)cc2)no1`, for which the inhibition (reported as % activation of signal) was -5.27%.

Regarding `Nc1ncnc(Nc2cccc(Cl)c2Cl)n1`, the inhibition (reported as % activation of signal) was 0.57%.

In the case of `CC1CCN(CCCNC(=O)CN2C(=O)CSc3ccc(S(=O)(=O)N4CCCCC4)cc32)CC1`, the inhibition (reported as % activation of signal) is 0.73%.

For the compound `Cc1ccc(Cc2cncc(O)c2)cc1S(=O)(=O)O`, the inhibition (reported as % activation of signal) was 50.3% (active).

As for `Cc1ccc(S(=O)(=O)CCC(=O)OCC(=O)NCCc2ccc(S(N)(=O)=O)cc2)cc1`, the inhibition (reported as % activation of signal) was -1.16%.

`CCOC(=O)c1c(C)[nH]c2c1-c1ccccc1C(=O)C2=O`: the inhibition (reported as % activation of signal) is 93.5% (active).

As to `COC(=O)CN1C(=O)N/C(=C/c2ccc(OC)c(C)c2OC)C1=O`, the inhibition (reported as % activation of signal) was 0.3%.

`CCc1c(C)nc2c(-c3ccccc3)c(C)nn2c1Nc1ccc(NC(C)=O)cc1`: the inhibition (reported as % activation of signal) is -6.65%.

For `C/C(=N\Nc1ccccc1)c1cccs1`, the inhibition (reported as % activation of signal) is -15%.

For `CCN1C(=O)c2cccc3c(S(=O)(=O)Nc4ccccc4O)ccc1c23`, the inhibition (reported as % activation of signal) was -3.81%.

As to `Cc1cc(N2CCCC2)ccc1NC(=O)COc1ccc(Cl)cc1`, the inhibition (reported as % activation of signal) was 59.6% (active).

`O=C(Nc1nccs1)C1CCN(S(=O)(=O)c2ccc(Cl)c(C(F)(F)F)c2)CC1`: the inhibition (reported as % activation of signal) is -0.42%.

On to `COc1cccc(C(=O)Nc2ccc3nc4n(c(=O)c3c2)CCCCC4)c1`, for which the inhibition (reported as % activation of signal) was 3.72%.

As to `CCCN1Cc2cccc(C(=O)NCc3ccccc3)c2C1=O`, the inhibition (reported as % activation of signal) is 0.1%.

For `O=C(OCC(=O)N1CCCC1=O)c1cc(S(=O)(=O)N2CCOCC2)ccc1Cl`, the inhibition (reported as % activation of signal) is 0.37%.

On to `CC1C(=O)N(Cc2cn(CC3CCCCC3)nn2)CCS(=O)(=O)N1Cc1ccc(-c2cccc(N(C)C)c2)cc1` (stereo not given), for which the inhibition (reported as % activation of signal) is -9.42%.

Take `S=C(NCCCc1ccccc1)Nc1ccc(Br)cc1`: the inhibition (reported as % activation of signal) is 6.06%.

In the case of `COc1ccc(/C=C/C(=O)c2c(O)cc(OC)cc2OC)cc1`, the inhibition (reported as % activation of signal) is -2.91%.

Regarding `c1ccc(CSc2nnc(-c3ccco3)c(-c3ccco3)n2)cc1`, the inhibition (reported as % activation of signal) was 113% (active).

Take `O=C(CCN1C(=O)C2C3C=CC(C3)C2C1=O)Oc1ccc2ccccc2c1` (stereo not given): the inhibition (reported as % activation of signal) was -3.47%.

Consider `COC(=O)CCCCC1=CCC2C(=O)C=C(O)C2C1` (stereo not given), for which the inhibition (reported as % activation of signal) was 92.7% (active).

As to `CCOc1ccccc1/C=c1\sc2nc(-c3ccco3)nn2c1=O`, the inhibition (reported as % activation of signal) is 93.3% (active).

On to `Cc1cc2nc(-c3ccco3)c(Cc3cccc(F)c3)n2c(C)c1Br`, for which the inhibition (reported as % activation of signal) was 56.4% (active).

As to `COc1ccc(S(=O)(=O)N2CCOC2CNC(=O)C(=O)NCc2ccncc2)cc1OC` (stereo not given), the inhibition (reported as % activation of signal) is -1.09%.

As for `CC(C)n1ncc2c(C(=O)N3CCN(Cc4cccs4)CC3)cc(C3CC3)nc21`, the inhibition (reported as % activation of signal) was 2.36%.

`CC(C)(C)OC(=O)C[C@@H]1C/C=C\C[C@@H](CC(=O)N[C@@H](CO)Cc2ccccc2)C(=O)N2CCC[C@H]2COC1=O`: the inhibition (reported as % activation of signal) was 1.28%.

Regarding `CCOc1ccc(NC(=O)c2ccc(NC(=O)COC(=O)c3ccc(NC(=O)CC#N)cc3)cc2)cc1`, the inhibition (reported as % activation of signal) was 61.4% (active).

For `CCOC(=O)C(NC(=O)CC(C)C)(Nc1sc2c(c1C(N)=O)CCCC2)C(F)(F)F` (stereo not given), the inhibition (reported as % activation of signal) is 85.2% (active).

For the compound `COc1cccc(NC(=O)CN(C)C(=O)c2cc(C3CC3)nn2-c2ccccc2)c1`, the inhibition (reported as % activation of signal) was -5.25%.

Take `C/C(=N\Nc1ccc(S(N)(=O)=O)cc1[N+](=O)[O-])c1cccs1`: the inhibition (reported as % activation of signal) is 51% (active).

For `NC(CSC1(c2ccccc2)c2ccccc2-c2ccccc21)C(=O)O` (stereo not given), the inhibition (reported as % activation of signal) was 38.3%.

For `CCC1(C)Cc2c(sc3[nH]c(=S)n(Cc4ccccc4)c(=O)c23)CO1` (stereo not given), the inhibition (reported as % activation of signal) was -3.04%.

With `CCN(C(=O)CSc1nc(N)cc(=O)[nH]1)C1CCS(=O)(=O)C1` (stereo not given), the inhibition (reported as % activation of signal) is 84.1% (active).

As to `N#Cc1c(N2CCCCC2)nc(N)c2c(N)nc(SCC(=O)O)cc12`, the inhibition (reported as % activation of signal) is 52.1% (active).

For the compound `CCc1nnc(NC(=O)c2ccco2)s1`, the inhibition (reported as % activation of signal) is 4.22%.

On to `Cc1n[nH]c(=O)nc1N/N=C/c1cccs1`, for which the inhibition (reported as % activation of signal) was 3.53%.

For the compound `Cc1ccc(-c2cc(C(=O)NCc3cn(C)nc3C)c3cc(Br)ccc3n2)cc1`, the inhibition (reported as % activation of signal) was 54.2% (active).

`Cc1[nH]c2ccccc2c1C(=O)COC(=O)c1c(-c2ccccc2)noc1C`: the inhibition (reported as % activation of signal) was -10.3%.

On to `Cc1oc(CC(C)C)c(CN2CCCC2)c1C(=O)O`, for which the inhibition (reported as % activation of signal) is -0.29%.

As to `C=CCCC(=O)Nc1nc(C)c(-c2csc(Nc3ccc(Cl)cc3)n2)s1`, the inhibition (reported as % activation of signal) is -14.7%.

For `CCOc1cc(NC(=O)c2ccco2)c(OCC)cc1NC(=O)COc1ccccc1`, the inhibition (reported as % activation of signal) is 67.3% (active).

Take `c1ccc(Cc2c(-c3ccco3)nc3c4ccccc4ccn23)cc1`: the inhibition (reported as % activation of signal) was -16.2%.

On to `Cc1ccc(C)n1-c1ccncc1`, for which the inhibition (reported as % activation of signal) is -0.41%.

As to `COc1ccc(NC(=O)CN(C)C(=O)/C=C/c2cn(Cc3ccccc3)nc2-c2cccnc2)cc1`, the inhibition (reported as % activation of signal) is 2.58%.

`CCOC(=O)C1=CCC(c2ccc(F)cc2)N(S(=O)(=O)c2ccc(C)cc2)C1` (stereo not given): the inhibition (reported as % activation of signal) is 6.68%.

As to `NC1=CC(=O)C(=O)c2cccnc21`, the inhibition (reported as % activation of signal) is 100% (active).

With `COc1ccc(Cn2cccc(NC(=O)Nc3ccc(C#N)cc3)c2=O)cc1`, the inhibition (reported as % activation of signal) was 3.12%.

On to `O=C(NCC(O)c1nc2ccccc2[nH]1)c1ccc(Br)cc1` (stereo not given), for which the inhibition (reported as % activation of signal) is -1.63%.

Regarding `COc1ccc(CCc2nnc(CCC(=O)NCc3cnn(-c4ccccc4C)c3)o2)cc1`, the inhibition (reported as % activation of signal) is -0.69%.

On to `CC(C)Oc1ccc(S(=O)(=O)N2CCOCC2)cc1NC(=O)C1CCCC1`, for which the inhibition (reported as % activation of signal) was 4.21%.

Regarding `CCN(CC(=O)NCC(=O)Nc1cccc(C)c1C)Cc1ccccc1`, the inhibition (reported as % activation of signal) was 0.32%.

As for `CN(Cc1ccccc1)C(=O)CCC1CCN(C(=O)c2ccco2)CC1`, the inhibition (reported as % activation of signal) was 0.12%.

As to `N#Cc1c(NC(=O)CCCN2C(=O)c3ccccc3C2=O)oc(-c2ccccc2)c1-c1ccccc1`, the inhibition (reported as % activation of signal) was -7.82%.

Consider `CCN(CC)P(=O)(C(NC(=O)OC)C(F)(F)C(F)(F)C(F)(F)C(F)F)N(CC)CC` (stereo not given), for which the inhibition (reported as % activation of signal) was 0.14%.

As to `CCc1ccc(NC(=O)C(=O)NNC(=O)c2cccs2)cc1`, the inhibition (reported as % activation of signal) was 1.5%.

In the case of `O=c1[nH]c(/C=C\c2cccc(C(F)(F)F)c2)nc(O)c1[N+](=O)[O-]`, the inhibition (reported as % activation of signal) was 4.66%.

`Cn1cnc(C(F)(F)F)c1-c1ccc([N+](=O)[O-])cc1`: the inhibition (reported as % activation of signal) was 3.01%.

For the compound `Cc1ccc2oc(=O)c3cnn(CC(=O)N4CCN(c5ccccn5)CC4)c3c2c1`, the inhibition (reported as % activation of signal) is 2.52%.

In the case of `COC(=O)CC(=O)N1CCN(c2ccc(Cl)c(Cl)c2)CC1`, the inhibition (reported as % activation of signal) was -1.96%.

As for `O=C(NCCN1C(=O)S/C(=C\c2cccnc2)C1=O)c1cccc(OC(F)F)c1`, the inhibition (reported as % activation of signal) is -3.23%.

Consider `CC(C)C(=O)Nc1oc(-c2ccccc2)cc1C#N`, for which the inhibition (reported as % activation of signal) is 1.41%.

For the compound `COc1ccc(NC(=O)CCC(=O)Nc2cc(OC)c(NC(=O)c3ccco3)cc2OC)c(OC)c1`, the inhibition (reported as % activation of signal) is -1.01%.

In the case of `COc1ccc(S(=O)(=O)N2CCC(C(=O)NCCC(=O)NCCc3cccc(F)c3)CC2)cc1`, the inhibition (reported as % activation of signal) was 2%.

In the case of `O=C(CCSCCc1ccccn1)Nc1nccs1`, the inhibition (reported as % activation of signal) is -3.62%.

In the case of `CC(C)(C)NC(=O)CN(Cc1cccs1)C(=O)CNS(=O)(=O)c1ccccc1`, the inhibition (reported as % activation of signal) is -3.38%.

In the case of `Cc1cccc(NC(=S)N2CCC(c3nc4ccccc4s3)CC2)c1`, the inhibition (reported as % activation of signal) was -5.14%.

`CC(C)(C)NC(=O)C(c1ccncc1)N(C(=O)CNC(=O)c1ccco1)c1ccc2c(c1)OCO2` (stereo not given): the inhibition (reported as % activation of signal) was -1.68%.

As to `COc1ccc(-c2cc(NC=O)c3ncc(-c4cc(OC)c(OC)c(OC)c4)n3c2)c(OC)c1`, the inhibition (reported as % activation of signal) was -21.8%.

Consider `Cc1cc(NC(=O)C(C)SCC(=O)Nc2cccc(S(=O)(=O)N3CCCCCC3)c2)no1` (stereo not given), for which the inhibition (reported as % activation of signal) was 3.04%.
